The values that follow come from PubChem BioAssay AID588689 (Southern Research Specialized Biocontainment Screening …, 2011).

The experiment deals with Genome polyprotein (Dengue virus type 2 (strain 16681-PDK53)) (UniProt P29991). Description: flavivirus cap methylation enzyme inhibition – biochemical, confirmation dose response, primary screen (AID 588689). Conditions: Dengue-2 NS5 methyltransferase capping enzyme assay, at 25 µM, stronger effect = higher value.
[1] abbreviates: measured here: pilot screen replicate inhibition.

The whole screen tested about 340,000 compounds, of which about 1,000 (0.29%) were called active. No stated cut-off is given here; in the data, inconclusive means inhibition above about 29% without an active follow-up result; inactive means below that. The list is a sample of the results. Results with a measured potency or affinity are listed apart.

Sequence of Genome polyprotein (Dengue virus type 2 (strain 16681-PDK53)) (P29991 whole entry, looked up): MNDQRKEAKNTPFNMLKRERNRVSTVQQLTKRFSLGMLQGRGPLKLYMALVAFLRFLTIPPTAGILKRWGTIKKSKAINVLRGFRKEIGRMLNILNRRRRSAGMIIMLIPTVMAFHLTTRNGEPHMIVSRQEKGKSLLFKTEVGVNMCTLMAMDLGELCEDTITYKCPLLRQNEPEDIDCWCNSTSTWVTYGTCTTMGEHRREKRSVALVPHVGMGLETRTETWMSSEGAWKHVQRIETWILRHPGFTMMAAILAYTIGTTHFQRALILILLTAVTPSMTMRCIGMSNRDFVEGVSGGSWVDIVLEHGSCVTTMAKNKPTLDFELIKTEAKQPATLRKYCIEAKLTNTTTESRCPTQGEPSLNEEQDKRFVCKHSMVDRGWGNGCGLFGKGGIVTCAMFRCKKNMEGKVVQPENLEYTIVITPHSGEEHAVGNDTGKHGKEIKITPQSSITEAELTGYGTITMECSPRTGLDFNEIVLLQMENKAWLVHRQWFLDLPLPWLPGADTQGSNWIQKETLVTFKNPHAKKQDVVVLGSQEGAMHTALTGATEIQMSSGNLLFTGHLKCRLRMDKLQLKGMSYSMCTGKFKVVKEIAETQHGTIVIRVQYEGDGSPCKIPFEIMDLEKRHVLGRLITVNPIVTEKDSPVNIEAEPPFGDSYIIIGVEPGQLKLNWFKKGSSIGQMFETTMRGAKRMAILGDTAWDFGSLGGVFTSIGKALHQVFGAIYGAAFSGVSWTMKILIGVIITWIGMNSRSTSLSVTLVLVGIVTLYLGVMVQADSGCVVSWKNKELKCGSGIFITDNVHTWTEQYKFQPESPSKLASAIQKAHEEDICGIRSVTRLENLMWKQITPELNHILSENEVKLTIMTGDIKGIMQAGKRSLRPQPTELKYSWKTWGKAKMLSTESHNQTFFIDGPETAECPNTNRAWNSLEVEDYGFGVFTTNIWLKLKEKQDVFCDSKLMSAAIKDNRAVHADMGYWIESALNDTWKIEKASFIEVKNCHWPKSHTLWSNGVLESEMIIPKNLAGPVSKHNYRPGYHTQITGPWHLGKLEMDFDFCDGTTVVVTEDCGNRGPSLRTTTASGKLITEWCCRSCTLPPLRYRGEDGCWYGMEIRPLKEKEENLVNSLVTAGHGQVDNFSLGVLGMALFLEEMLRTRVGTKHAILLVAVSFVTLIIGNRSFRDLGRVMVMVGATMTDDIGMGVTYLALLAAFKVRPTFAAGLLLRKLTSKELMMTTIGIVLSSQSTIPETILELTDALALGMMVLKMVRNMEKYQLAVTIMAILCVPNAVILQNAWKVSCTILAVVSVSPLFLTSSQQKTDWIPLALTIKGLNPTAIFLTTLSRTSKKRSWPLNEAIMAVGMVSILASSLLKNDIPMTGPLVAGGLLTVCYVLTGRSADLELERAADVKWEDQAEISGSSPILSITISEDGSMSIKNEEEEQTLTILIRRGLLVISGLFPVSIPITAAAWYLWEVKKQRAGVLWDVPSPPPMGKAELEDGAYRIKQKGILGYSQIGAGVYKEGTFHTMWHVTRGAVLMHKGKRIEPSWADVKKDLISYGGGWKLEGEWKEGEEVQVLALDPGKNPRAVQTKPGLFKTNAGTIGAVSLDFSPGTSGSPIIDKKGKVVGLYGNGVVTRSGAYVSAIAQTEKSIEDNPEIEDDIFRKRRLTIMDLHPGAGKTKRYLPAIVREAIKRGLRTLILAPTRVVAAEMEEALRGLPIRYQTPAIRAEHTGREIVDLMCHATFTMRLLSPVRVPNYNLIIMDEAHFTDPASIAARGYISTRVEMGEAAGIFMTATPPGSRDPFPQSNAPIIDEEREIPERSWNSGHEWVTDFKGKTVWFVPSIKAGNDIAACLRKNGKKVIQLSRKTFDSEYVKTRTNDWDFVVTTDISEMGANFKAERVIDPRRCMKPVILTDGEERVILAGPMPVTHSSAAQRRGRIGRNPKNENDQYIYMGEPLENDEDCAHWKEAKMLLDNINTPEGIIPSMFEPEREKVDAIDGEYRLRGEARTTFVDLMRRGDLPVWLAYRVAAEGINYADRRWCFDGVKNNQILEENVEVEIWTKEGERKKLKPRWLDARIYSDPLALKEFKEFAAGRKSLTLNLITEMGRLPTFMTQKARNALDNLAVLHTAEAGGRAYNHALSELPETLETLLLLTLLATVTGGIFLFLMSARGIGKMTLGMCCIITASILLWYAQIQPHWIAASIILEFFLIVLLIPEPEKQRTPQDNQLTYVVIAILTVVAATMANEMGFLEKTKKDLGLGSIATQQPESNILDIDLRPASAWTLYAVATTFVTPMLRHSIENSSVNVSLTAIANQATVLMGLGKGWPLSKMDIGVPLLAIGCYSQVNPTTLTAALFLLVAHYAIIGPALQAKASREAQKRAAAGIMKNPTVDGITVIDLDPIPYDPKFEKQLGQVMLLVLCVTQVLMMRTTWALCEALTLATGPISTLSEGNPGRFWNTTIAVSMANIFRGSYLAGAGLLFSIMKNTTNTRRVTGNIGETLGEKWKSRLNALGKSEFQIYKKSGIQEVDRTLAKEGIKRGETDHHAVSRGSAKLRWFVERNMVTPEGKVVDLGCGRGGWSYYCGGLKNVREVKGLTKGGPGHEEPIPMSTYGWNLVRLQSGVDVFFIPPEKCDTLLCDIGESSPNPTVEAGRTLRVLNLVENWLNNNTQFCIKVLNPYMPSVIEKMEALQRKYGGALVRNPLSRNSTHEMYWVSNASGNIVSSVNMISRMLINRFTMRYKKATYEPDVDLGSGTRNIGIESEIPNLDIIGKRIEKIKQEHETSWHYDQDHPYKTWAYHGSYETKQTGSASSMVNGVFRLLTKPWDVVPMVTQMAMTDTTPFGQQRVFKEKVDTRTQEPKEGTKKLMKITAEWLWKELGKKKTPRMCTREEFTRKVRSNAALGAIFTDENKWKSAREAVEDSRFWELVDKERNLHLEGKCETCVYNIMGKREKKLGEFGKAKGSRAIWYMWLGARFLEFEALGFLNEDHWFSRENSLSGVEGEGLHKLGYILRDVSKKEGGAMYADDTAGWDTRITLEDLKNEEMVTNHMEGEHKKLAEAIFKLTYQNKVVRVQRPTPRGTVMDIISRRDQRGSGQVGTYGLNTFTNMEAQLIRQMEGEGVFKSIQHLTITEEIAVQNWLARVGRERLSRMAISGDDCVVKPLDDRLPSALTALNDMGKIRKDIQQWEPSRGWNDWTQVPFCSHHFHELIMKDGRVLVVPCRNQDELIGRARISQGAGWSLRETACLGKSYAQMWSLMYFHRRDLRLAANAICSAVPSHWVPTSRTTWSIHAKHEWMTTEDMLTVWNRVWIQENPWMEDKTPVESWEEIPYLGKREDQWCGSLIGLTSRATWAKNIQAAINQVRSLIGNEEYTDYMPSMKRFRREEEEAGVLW

A word on the inhibition: it is the drop in the measured response relative to a control, in per cent. As to `Cc1ccc(Nc2nnc(SC(C)C(=O)NCC3CCCO3)s2)cc1C` (configuration not stated), the inhibition is 4.44% (inactive).
On the same count and under the same terms, to `CCc1ccc(N(C(=O)C(F)(F)F)C(C(=O)NC2CCCCC2)c2ccncc2)cc1` (configuration not stated) belongs 0.69% (inactive).
`Cc1n[nH]c(C)c1CCCCOc1ccccc1[N+](=O)[O-]`: the inhibition is -3.29% (inactive). Also, under setting [1], the inhibition is -1.21%.
With `CSc1nnc(C)c(=O)n1COC(=O)COc1ccccc1F`, the inhibition is 9.2% (inactive).
`COc1ccc(CCn2c(C)c(C(C)=O)c3cc(OC(=O)c4ccco4)ccc32)cc1OC`: the inhibition was -1.6% (inactive).
On the same count and under the same terms, to `COc1ccccc1-n1c(CNC(=O)c2ccc(S(=O)(=O)N3CCOCC3)cc2)n[nH]c1=S` belongs -4.46% (inactive).
On the same count and under the same terms, to `C=C(C)CN1C(=O)c2ccccc2C1=O` belongs 2.04% (inactive); to `CC(=O)N1N=C(c2ccc(C)o2)CC1c1ccc(Br)cc1` (configuration not stated), -4.86% (inactive); to `COc1cc2c(cc1OC)C(COc1cccc(C(F)(F)F)c1)NCC2` (configuration not stated), 6.97% (inactive).
`CCCCOc1ccc(C(=O)NCC(=O)NC2CC2)cc1`: the inhibition is 1.44% (inactive).
On to `CCOC(=O)c1nc[nH]c1C`, for which the inhibition is -4.86% (inactive).
Regarding `Cc1ccc(NC2=C/C(=N\S(=O)(=O)c3cccs3)c3ccccc3C2=O)c(C)c1`, the inhibition was 12.8% (inactive).
In the case of `Cc1ccc(S(=O)(=O)/N=C2\C=C(NS(=O)(=O)c3ccccc3)C(=O)c3ccccc32)c(C)c1`, the inhibition is 13.1% (inactive).
On the same count and under the same terms, under `COc1ccc(S(=O)(=O)/N=C2\C=C(Nc3ccc(O)cc3)C(=O)c3ccccc32)cc1` stands 10.3% (inactive).
Regarding `Cc1ccc(S(=O)(=O)Nc2ccccc2C(N)=O)cc1`, the inhibition was -8.11% (inactive). Further, the inhibition under setting [1] is -8.21%.
In the case of `CC(=O)OC1(C)C=Cc2ccccc2C1=NS(=O)(=O)c1ccccc1` (configuration not stated), the inhibition was 4% (inactive).
On the same count and under the same terms, to `Cc1ccc(S(=O)(=O)Nc2ccccc2-c2ccccc2)cc1` belongs -9.37% (inactive); to `CN1C/C(=N\S(=O)(=O)c2ccccc2)N(C)C1=O`, -4.44% (inactive).
Same read-out and setting: under `CC(C)c1ccc(-c2csc3nc[nH]c(=O)c23)cc1` stands -4.66% (inactive); under `O=[N+]([O-])c1cc(C(F)(F)F)ccc1-n1nnc2ccccc21`, 1.31% (inactive).
For `Cc1cc2cc(CNC(=O)Nc3cccc(Cl)c3)ccc2n1C`, the inhibition is 22.2% (inactive).
The same measure, in the same setting: under `COCCNc1nnc(SCC(=O)NC(=O)c2ccc(Cl)cc2)s1` stands 2.89% (inactive); under `COc1ccc(OC)c(NC(=O)c2cccc(N3C(=O)C4C5CCC(C5)C4C3=O)c2)c1` (configuration not stated), -6.74% (inactive); under `CCOC(=O)CCC(NC(=O)CCC(=O)NC(CCC(=O)OCC)C(=O)OCC)C(=O)OCC` (configuration not stated), -7.26% (inactive).
The same measure, in the same setting: to `O=C(CNC(=O)c1ccccc1F)NCCN1C(=O)S/C(=C\c2ccc3c(c2)OCO3)C1=O` belongs -1.45% (inactive); to `O=C(c1ccc(CS(=O)c2ccc(F)cc2)o1)N1CCN(C2CCCCC2)CC1` (configuration not stated), -10.8% (inactive); to `Cc1[nH]c(=O)[nH]c(=O)c1CSc1nnc([C@@H](NC(=O)OC(C)(C)C)C(C)C)o1`, 0.56% (inactive).
On the same count and under the same terms, to `COC(=O)C(C(C)=O)C1=C/C(=N\S(=O)(=O)c2ccc(C)cc2)c2ccccc2C1=O` (configuration not stated) belongs -8.06% (inactive); to `CC(C)(C)c1ccc(S(=O)(=O)Nc2ccccn2)cc1`, 2.21% (inactive).
As to `Cc1ccc(S(=O)(=O)/N=C2\C=C(Nc3ccc(O)cc3)C(=O)c3ccccc32)cc1`, the inhibition was -0.74% (inactive).
For `C/C(=N\NS(=O)(=O)c1ccc(C(C)(C)C)cc1)c1ccccc1`, the inhibition was -0.98% (inactive).
Same read-out and setting: to `O=C(CCN1C(=O)C2CC=CCC2C1=O)Nc1cccc(S(=O)(=O)N2CCCCC2)c1` (configuration not stated) belongs 0% (inactive); to `NC(=O)CSc1nnc(-c2cccs2)n1-c1ccccc1`, -6.45% (inactive); to `COCCN(C(=O)COC(=O)CCSc1ccc(F)cc1)c1c(N)n(Cc2ccccc2)c(=O)[nH]c1=O`, -5.13% (inactive).
Same read-out and setting: under `COC(=O)C1(C(=O)OC)C(C(=O)c2ccccc2)C1c1ccccc1` (configuration not stated) stands 5.57% (inactive); under `COc1cc(SC)ccc1C(=O)Nc1cccc(S(=O)(=O)NC2=NCCCCC2)c1`, -1.45% (inactive).
With `CCCNC(=O)c1ccc2nc(-c3ccccc3)c(-c3ccccc3)nc2c1`, the inhibition was -0.8% (inactive).
On the same count and under the same terms, to `O=C(Nc1ccc(N2CCOCC2)cc1)c1ccc2nc(-c3ccco3)c(-c3ccco3)nc2c1` belongs 3.24% (inactive).
As for `COc1ccc2nc3c(nc2c1)CCCC3`, the inhibition was -8.49% (inactive).
Same read-out and setting: under `O=C(Nc1cccc(C(F)(F)F)c1)c1ccc2nc(-c3ccco3)c(-c3ccco3)nc2c1` stands 21.6% (inactive); under `O=C(Nc1ccc(N2CCOCC2)cc1)Nc1ccc2nc(-c3ccco3)c(-c3ccco3)nc2c1`, 13.6% (inactive); under `CCc1nc2ccc(C(=O)NCCc3ccco3)cc2nc1CC`, -11.5% (inactive).
Turning to `COCCNC(=O)Nc1ccc2nc(-c3cccs3)c(-c3cccs3)nc2c1`, the inhibition is -17.7% (inactive).
On the same count and under the same terms, under `COc1ccc2nc3ccccc3nc2c1` stands 18.8% (inactive).
Take `Cc1ccccc1NC(=O)Cc1cccs1`: the inhibition was -7.91% (inactive). The inhibition under setting [1] is -5.49%.
`COc1cc2c(cc1OC)CC(C(=O)NCc1ccccc1)NC2` (configuration not stated): the inhibition is -4.57% (inactive).
Same read-out and setting: under `O=C(C1CCCN(S(=O)(=O)c2ccccc2)C1)N1CCN(c2ccccc2)CC1` (configuration not stated) stands -6.74% (inactive); under `CCN(CC)C(=O)C1CCCN(C(=O)Nc2ccccc2)C1` (configuration not stated), -0.8% (inactive); under `CN(/N=C/c1ccc2c(c1)OCO2)c1ccccc1`, -8.15% (inactive).
The same measure, in the same setting: to `COc1cccc(-c2ncc3ccccc3c2COC(=O)c2cccs2)c1` belongs -7.94% (inactive).
Same read-out and setting: to `O=C(c1ccco1)N1CCN(S(=O)(=O)c2cccc(C(F)(F)F)c2)CC1` belongs 0% (inactive).
With `CCc1nc2ccc(C(=O)NCc3ccco3)cc2nc1CC`, the inhibition is -6.11% (inactive).
On the same count and under the same terms, to `COc1ccc(-c2nc3ccc(C(=O)NCCCN4CCOCC4)cc3nc2-c2ccc(OC)cc2)cc1` belongs -9.54% (inactive); to `O=C(c1ccccc1)c1ccc2nc(-c3ccco3)c(-c3ccco3)nc2c1`, 51.1% (inactive); to `O=C(c1ccc2nc(-c3ccco3)c(-c3ccco3)nc2c1)N1CCN(c2ccccc2)CC1`, 0% (inactive).
Same read-out and setting: to `O=C(O)c1ccc2nc(-c3ccccc3)c(-c3ccccc3)nc2c1` belongs -2.57% (inactive); to `O=C(NCCc1ccccc1)c1ccc2nccnc2c1`, 0% (inactive).
On the same count and under the same terms, to `Cc1nc2ccc(C(=O)O)cc2nc1C` belongs -2.96% (inactive).
As to `O=C(Nc1ccccc1)c1ccc2nc(-c3ccco3)c(-c3ccco3)nc2c1`, the inhibition is 44.6% (inactive).
